This is an account of results in ChEMBL document CHEMBL1961873, “Compounds: GSK PKIS; Assays: Nanosyn kinase panel” (2012).

The inhibition is the drop in the measured response relative to a control, in per cent.

SMILES strings stand for the structures.

Test [1] has as its target High affinity nerve growth factor receptor (Homo sapiens) (UniProt P04629). The settings on record: at 1 µM.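 Also: each value is the mean percent inhibition of TRKA.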
Test [2] concerns the target BDNF/NT-3 growth factors receptor (Homo sapiens) (UniProt Q16620). The settings on record: at 0.1 µM.
For test [3] the target is unchanged. The settings on record: at 1 µM.
Test [4] deals with NT-3 growth factor receptor (Homo sapiens) (UniProt Q16288). The settings on record: at 0.1 µM.
The target is the same in test [5]. To be noted: at 1 µM.
The target in test [6] is T1, Tyrosine-protein kinase TXK (Homo sapiens) (UniProt P42681).
T1 sequence (whole entry): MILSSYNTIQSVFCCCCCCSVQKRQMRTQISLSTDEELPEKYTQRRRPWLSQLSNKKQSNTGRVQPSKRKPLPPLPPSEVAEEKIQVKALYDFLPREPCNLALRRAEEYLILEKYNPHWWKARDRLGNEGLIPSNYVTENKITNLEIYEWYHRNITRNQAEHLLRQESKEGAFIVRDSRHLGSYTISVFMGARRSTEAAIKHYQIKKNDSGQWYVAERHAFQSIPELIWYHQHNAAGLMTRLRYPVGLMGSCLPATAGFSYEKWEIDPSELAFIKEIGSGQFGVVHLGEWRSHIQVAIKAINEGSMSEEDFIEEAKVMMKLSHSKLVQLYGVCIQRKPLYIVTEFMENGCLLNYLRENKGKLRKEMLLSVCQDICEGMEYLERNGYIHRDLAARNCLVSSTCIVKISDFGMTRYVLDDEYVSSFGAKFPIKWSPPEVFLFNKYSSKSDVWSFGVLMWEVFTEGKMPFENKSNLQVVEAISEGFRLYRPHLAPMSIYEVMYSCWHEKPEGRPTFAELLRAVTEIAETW
To be noted: at 0.1 µM.

Test [7] concerns the target T1, Tyrosine-protein kinase TXK (Homo sapiens). To be noted: at 1 µM.
In test [8] the target is Non-receptor tyrosine-protein kinase TYK2 (Homo sapiens) (UniProt P29597). To be noted: at 0.1 µM.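 Also: each value is a mean of the inhibition readings.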
Test [9] concerns the target T2, Dual specificity protein kinase TTK (Homo sapiens) (UniProt P33981).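 Also: reported figures are mean TTK inhibition at 1 µM.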
T2 sequence (whole entry): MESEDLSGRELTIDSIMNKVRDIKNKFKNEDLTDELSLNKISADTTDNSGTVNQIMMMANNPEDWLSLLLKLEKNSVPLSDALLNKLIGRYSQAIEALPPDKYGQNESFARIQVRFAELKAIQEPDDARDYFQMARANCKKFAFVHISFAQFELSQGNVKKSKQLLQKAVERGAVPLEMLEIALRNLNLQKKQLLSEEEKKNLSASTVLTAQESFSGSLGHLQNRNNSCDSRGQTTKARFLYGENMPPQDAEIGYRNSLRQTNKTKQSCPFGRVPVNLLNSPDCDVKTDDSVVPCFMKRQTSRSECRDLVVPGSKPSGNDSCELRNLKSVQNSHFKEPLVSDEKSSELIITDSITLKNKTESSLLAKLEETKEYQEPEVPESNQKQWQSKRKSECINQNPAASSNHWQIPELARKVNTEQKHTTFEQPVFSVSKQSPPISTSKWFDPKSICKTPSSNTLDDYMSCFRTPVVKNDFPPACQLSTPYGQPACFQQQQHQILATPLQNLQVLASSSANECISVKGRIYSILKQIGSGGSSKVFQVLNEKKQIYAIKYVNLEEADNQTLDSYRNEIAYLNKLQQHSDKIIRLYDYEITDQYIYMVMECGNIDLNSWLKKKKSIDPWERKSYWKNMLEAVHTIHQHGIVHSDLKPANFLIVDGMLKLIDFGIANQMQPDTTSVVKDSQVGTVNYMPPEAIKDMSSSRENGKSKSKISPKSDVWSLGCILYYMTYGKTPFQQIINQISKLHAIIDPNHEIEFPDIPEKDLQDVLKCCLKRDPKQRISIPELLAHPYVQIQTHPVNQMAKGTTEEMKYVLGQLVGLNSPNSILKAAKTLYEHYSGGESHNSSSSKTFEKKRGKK
To be noted: at 1 µM.

The target in test [10] is T3, Aurora kinase A (Homo sapiens) (UniProt O14965).
T3 sequence (whole entry): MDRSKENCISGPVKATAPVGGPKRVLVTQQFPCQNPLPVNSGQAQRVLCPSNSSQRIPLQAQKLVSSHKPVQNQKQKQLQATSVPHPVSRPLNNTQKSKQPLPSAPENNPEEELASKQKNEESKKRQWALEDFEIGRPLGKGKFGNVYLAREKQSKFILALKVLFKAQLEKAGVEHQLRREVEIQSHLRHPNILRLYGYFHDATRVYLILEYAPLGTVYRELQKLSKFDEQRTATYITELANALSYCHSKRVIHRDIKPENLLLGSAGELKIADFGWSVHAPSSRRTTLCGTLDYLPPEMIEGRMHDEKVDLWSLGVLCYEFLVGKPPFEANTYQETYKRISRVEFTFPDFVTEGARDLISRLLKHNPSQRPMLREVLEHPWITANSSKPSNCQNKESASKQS
To be noted: at 0.1 µM.

Test [11] concerns the target T3, Aurora kinase A (Homo sapiens). To be noted: at 1 µM.
Test [12] has as its target Aurora kinase B (Homo sapiens) (UniProt Q96GD4). The settings on record: at 0.1 µM.
Test [13] shares this target. The settings on record: at 1 µM.
Test [14] concerns the target T4, Aurora kinase C (Homo sapiens) (UniProt Q9UQB9).
T4 sequence (whole entry): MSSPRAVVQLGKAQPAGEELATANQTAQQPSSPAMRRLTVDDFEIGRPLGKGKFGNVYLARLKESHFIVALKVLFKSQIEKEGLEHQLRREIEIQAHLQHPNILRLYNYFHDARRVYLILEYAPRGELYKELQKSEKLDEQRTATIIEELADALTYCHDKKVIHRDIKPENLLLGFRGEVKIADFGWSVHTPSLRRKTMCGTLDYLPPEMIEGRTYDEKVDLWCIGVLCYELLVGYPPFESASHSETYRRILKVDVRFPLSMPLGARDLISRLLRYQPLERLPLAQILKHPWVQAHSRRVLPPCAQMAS
To be noted: at 0.1 µM.

Test [15] has as its target T4, Aurora kinase C (Homo sapiens). To be noted: at 1 µM.
The target in test [16] is Serine/threonine-protein kinase 10 (Homo sapiens) (UniProt O94804). The settings on record: at 0.1 µM.
The target is the same in test [17]. The settings on record: at 1 µM.
For test [18], the target named is T5, Mitogen-activated protein kinase kinase kinase kinase 2 (Homo sapiens) (UniProt Q12851).
T5 sequence (whole entry): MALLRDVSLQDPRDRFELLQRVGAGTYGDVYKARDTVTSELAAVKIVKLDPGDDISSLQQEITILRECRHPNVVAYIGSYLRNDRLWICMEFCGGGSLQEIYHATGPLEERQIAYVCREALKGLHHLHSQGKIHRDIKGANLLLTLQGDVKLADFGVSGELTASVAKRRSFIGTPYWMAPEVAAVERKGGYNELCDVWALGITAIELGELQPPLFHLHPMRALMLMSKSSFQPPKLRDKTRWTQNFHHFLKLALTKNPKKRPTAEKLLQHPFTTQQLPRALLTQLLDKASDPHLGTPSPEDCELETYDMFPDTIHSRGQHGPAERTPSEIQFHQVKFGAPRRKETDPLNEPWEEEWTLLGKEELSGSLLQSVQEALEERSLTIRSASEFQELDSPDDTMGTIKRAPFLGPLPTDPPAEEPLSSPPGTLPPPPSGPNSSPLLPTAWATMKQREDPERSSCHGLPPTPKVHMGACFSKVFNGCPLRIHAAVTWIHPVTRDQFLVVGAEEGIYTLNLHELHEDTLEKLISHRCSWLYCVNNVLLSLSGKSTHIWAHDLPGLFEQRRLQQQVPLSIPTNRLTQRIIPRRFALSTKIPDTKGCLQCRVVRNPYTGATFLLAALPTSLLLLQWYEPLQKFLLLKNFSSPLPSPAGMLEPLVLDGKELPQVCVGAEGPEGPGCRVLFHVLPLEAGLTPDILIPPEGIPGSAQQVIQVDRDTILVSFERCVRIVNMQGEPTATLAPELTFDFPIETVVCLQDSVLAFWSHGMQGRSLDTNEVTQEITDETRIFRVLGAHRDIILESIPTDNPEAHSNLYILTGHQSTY
The settings on record: at 0.1 µM.

Test [19] deals with T5, Mitogen-activated protein kinase kinase kinase kinase 2 (Homo sapiens). The settings on record: at 1 µM.
The target of test [20] is Mitogen-activated protein kinase kinase kinase kinase 4 (Homo sapiens) (UniProt O95819). To be noted: at 0.1 µM.
Mitogen-activated protein kinase kinase kinase kinase 4 (Homo sapiens), sequence (O95819 2-1239 limits assumed): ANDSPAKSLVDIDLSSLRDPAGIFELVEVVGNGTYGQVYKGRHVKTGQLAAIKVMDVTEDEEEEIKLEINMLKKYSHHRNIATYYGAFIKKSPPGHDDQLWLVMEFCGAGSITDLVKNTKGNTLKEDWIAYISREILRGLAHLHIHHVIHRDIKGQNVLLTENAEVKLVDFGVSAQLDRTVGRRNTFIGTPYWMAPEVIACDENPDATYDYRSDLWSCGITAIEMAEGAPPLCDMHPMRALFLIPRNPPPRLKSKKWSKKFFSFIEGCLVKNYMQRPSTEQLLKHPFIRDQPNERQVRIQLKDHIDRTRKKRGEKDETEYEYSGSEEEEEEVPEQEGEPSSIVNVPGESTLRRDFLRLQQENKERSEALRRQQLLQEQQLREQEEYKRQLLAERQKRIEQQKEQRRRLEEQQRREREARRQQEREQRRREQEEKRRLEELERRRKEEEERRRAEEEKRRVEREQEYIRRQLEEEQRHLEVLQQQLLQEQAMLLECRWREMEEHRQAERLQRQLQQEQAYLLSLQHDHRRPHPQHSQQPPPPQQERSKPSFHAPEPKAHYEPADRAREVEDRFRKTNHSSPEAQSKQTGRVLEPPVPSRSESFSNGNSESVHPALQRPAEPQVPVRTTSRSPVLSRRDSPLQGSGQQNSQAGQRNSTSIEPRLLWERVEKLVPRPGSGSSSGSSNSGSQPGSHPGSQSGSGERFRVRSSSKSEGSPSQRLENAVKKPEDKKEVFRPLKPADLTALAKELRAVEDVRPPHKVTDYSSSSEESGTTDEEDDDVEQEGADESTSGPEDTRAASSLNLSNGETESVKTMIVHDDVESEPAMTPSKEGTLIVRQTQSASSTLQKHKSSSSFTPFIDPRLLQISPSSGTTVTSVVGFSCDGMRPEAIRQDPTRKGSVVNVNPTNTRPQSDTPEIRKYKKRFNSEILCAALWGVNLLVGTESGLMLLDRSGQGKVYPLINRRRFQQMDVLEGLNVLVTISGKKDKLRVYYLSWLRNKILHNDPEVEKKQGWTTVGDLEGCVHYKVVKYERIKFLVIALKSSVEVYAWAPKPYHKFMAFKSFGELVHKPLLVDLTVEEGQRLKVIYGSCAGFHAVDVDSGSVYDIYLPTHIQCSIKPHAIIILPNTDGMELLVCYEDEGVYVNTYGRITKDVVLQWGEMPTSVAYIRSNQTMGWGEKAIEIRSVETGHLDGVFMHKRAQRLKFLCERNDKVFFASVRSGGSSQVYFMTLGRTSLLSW

BDNF/NT-3 growth factors receptor (Homo sapiens), sequence (Q16620 32-822 limits assumed): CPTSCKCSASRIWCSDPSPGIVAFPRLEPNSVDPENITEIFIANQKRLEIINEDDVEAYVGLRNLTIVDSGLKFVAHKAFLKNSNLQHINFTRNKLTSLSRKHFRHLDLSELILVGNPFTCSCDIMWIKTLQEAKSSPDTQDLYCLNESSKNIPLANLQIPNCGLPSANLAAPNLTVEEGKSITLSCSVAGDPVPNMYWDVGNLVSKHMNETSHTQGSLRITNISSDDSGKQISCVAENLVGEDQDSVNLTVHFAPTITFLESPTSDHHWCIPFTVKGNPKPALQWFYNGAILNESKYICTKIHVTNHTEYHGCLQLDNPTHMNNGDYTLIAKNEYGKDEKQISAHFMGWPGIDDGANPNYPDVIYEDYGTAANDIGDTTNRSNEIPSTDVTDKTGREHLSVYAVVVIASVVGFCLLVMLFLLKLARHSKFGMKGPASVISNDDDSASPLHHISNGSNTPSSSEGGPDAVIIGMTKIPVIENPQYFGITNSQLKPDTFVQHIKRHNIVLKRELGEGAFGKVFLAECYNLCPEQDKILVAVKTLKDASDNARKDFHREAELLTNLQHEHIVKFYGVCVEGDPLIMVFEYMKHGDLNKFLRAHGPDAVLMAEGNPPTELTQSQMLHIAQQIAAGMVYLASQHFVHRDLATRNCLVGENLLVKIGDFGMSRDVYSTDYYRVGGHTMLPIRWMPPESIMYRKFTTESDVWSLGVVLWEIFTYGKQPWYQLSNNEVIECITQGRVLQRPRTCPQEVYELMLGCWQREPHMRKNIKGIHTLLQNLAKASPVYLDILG
NT-3 growth factor receptor (Homo sapiens), sequence (Q16288 32-839 limits assumed): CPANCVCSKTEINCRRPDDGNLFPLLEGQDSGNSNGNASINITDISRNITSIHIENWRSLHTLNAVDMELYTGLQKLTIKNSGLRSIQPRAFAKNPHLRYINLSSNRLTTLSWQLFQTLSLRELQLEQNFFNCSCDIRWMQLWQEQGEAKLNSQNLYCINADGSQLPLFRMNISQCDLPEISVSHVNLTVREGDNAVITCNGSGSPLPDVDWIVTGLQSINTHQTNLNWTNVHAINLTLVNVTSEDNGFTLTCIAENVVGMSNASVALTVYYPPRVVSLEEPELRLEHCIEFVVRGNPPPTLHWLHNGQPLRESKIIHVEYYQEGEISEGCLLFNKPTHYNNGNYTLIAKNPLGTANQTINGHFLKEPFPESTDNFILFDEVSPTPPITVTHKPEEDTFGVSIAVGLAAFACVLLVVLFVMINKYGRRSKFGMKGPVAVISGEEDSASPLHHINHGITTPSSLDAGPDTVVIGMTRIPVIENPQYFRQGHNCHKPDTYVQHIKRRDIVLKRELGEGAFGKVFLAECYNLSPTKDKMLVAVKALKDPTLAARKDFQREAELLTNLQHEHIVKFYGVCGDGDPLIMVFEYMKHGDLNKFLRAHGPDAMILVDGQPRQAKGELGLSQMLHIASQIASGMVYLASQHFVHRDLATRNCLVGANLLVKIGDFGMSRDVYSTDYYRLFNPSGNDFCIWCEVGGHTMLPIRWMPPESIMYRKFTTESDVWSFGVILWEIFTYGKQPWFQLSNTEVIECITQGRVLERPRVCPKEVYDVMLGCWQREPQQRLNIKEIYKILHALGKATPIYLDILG
Non-receptor tyrosine-protein kinase TYK2 (Homo sapiens), sequence (P29597 whole entry): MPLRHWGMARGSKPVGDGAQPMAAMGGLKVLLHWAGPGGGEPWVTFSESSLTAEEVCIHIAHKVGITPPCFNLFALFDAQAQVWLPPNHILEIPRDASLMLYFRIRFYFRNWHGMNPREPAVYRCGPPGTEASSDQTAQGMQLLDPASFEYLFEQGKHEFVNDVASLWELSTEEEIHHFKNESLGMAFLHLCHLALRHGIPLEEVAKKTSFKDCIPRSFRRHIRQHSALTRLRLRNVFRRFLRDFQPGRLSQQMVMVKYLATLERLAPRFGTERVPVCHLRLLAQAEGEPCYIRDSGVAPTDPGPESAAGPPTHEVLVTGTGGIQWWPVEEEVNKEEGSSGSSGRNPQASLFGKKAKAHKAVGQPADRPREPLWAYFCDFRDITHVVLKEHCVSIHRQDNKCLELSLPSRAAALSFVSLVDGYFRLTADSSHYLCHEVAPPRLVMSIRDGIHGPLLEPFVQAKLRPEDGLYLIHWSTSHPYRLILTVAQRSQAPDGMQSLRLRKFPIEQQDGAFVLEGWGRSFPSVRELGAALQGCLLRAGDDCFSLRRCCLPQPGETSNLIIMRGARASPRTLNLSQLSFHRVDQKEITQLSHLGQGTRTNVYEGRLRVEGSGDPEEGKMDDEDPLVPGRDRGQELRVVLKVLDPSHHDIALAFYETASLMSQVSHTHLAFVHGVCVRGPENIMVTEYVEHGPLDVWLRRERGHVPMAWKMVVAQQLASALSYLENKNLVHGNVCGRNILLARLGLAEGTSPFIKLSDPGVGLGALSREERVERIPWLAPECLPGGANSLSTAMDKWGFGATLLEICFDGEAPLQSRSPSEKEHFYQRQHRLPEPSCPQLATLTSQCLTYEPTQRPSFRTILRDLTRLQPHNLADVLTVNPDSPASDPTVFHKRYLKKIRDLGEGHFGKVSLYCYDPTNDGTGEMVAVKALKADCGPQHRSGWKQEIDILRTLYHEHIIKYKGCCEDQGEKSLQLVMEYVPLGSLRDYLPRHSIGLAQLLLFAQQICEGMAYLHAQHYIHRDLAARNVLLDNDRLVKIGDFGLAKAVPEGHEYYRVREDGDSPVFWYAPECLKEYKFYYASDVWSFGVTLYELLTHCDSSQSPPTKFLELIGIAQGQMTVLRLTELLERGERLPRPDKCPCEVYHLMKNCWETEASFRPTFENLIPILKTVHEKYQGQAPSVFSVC
High affinity nerve growth factor receptor (Homo sapiens), sequence (P04629 33-796 limits assumed): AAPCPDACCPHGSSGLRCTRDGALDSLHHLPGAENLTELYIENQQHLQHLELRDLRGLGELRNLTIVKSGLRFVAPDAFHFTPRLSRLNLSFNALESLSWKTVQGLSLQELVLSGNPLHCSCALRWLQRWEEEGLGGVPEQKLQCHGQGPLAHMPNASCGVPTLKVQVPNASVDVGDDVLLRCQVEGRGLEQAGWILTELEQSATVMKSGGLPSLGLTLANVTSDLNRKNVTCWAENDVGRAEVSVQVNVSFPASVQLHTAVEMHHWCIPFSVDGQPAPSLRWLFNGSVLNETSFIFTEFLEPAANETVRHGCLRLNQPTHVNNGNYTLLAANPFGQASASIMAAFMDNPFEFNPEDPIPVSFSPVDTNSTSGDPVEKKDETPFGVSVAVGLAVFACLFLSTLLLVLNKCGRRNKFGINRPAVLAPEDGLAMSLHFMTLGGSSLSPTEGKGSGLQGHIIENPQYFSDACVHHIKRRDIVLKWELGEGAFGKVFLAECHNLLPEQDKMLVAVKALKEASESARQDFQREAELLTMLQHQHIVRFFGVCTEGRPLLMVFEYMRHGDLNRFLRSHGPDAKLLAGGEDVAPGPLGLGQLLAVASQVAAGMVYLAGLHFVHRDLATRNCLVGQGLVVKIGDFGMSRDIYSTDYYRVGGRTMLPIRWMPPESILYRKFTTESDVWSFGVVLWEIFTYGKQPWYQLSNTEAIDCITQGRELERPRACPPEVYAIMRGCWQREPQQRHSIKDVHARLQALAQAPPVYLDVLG

In the case of `NS(=O)(=O)c1ccc(Nc2ncc(-c3ccccc3)o2)cc1`, the inhibition in test [1] was 8.51%; in [2], 5.29%; in test [3], 15.4%; in [4], 3.31%; in [5], 16.7%; in test [6], 4.63%. Further, the inhibition in [7] is 5.69%; in [8] it was -1.15%; in test [9] it was 13.2%; in test [10] it was 8.3%; in test [11], 67.2%; in test [12], 5.18%. Also, the inhibition in test [13] amounted to 24.7%; in [14] it was 6.57%; in test [15], 54.5%; in test [16] it was 5.53%; in [17], 11.7%; in test [18], 1.1%. For the same molecule, the inhibition in [19] worked out at 8.73%; in test [20] it was 12.4%.
`COc1cc(/C=N/Nc2ncnc3[nH]ncc23)ccc1O`: the inhibition in test [1] stood at 3.15%; in test [2] it was 3.49%; in [3], 10.7%; in [4], 2.95%; in test [5], 11.2%; in test [6] it was 5.2%. Further, the inhibition in test [7] is 24.9%; in [8], -2.44%; in [9], 13.4%; in test [10], 6.3%; in [11], 55.1%; in [12] it was 9.45%. The inhibition amounted to 42.1% in test [13]; 6.8% in test [14]; 66% in test [15]; 5.88% in [16]; 19.5% in test [17]; 1.7% in test [18]. The values for the inhibition in [19] and in test [20] were 9.66% and 7.81%, respectively.
For the molecule `Fc1ccc(-c2nn3ncccc3c2-c2ccnc(Nc3ccc4c(c3)OCCO4)n2)cc1`, the inhibition in test [1] is 16.7%; in test [2], 4.94%; in [3], 12.8%; in [4] it was 3.72%; in test [5], 8.83%; in test [6] it was 10.8%. Also, the inhibition in [7] was 38%; in [8] it was -8.76%; in test [9], 19.2%; in test [10], 2.98%; in [11], 33.7%; in test [12] it was 4.26%. The inhibition in test [13] was found to be 12.2%; in test [14], 1.04%; in test [15] it was 22.9%; in test [16], 10.8%; in test [17], 41.8%; in test [18] it was 1.14%. The inhibition in test [19] amounted to 12.1%; in [20] it was 20.1%.
Turning to `CC(=O)NCc1cccc(C#Cc2cncnc2Nc2ccc(OCc3cccc(F)c3)c(Cl)c2)c1`, the inhibition in test [1] was determined as 1.37%; in test [2] it was 0.64%; in [3] it was 2.98%; in test [4], 0.24%; in [5], 4.11%; in test [6], 2.29%. Further, the inhibition was -2.24% in test [7]; 0.84% in test [8]; -8.1% in [9]; 1.59% in test [10]; 5.66% in test [11]; 1.99% in test [12]. In addition, the inhibition in test [13] was 6.3%; in [14], 1%; in test [15] it was -2.37%; in test [16] it was 0.67%; in test [17], 8.18%; in test [18], 0.67%. Further, the inhibition in [19] was 3.21%; in test [20], 2.6%.
Regarding `Cc1cccc(Nc2ncc(-c3ccccc3)o2)c1`, the inhibition in test [1] came out at 6.23%; in test [2], 3.27%; in test [3], 11.7%; in [4], 1.16%; in test [5], 12.2%; in test [6], 7.08%. The inhibition was determined as 5.35% in test [7]; 1.38% in test [8]; 6.17% in test [9]; 2.74% in test [10]; 7.93% in test [11]; 3.4% in test [12]. Besides, the inhibition was found to be 7.88% in test [13]; 0.68% in test [14]; 11.2% in test [15]; 3.16% in test [16]; 7.96% in test [17]; 1.52% in test [18]. The inhibition worked out at 4.15% in test [19] and 2.79% in test [20].
In the case of `Fc1ccc(-c2cc(-c3c[nH]nc3-c3ccccn3)ccn2)cc1`, the inhibition amounted to 0.04% in test [1]; 4.04% in [2]; 4.77% in [3]; 4.06% in [4]; 3.45% in test [5]; 3.64% in [6]. In addition, the inhibition in [7] was 2.28%; in [8], -1.71%; in [9], 9.65%; in test [10], 3.15%; in [11] it was 4.79%; in [12], 2.48%. Besides, the inhibition was 5.17% in [13]; -0.57% in [14]; -4.87% in test [15]; 6.15% in test [16]; 11.2% in test [17]; -0.05% in test [18]. For the same molecule, the figures for the inhibition in test [19] and in test [20] were 1.6% and 13.7%, respectively.
Take `COC(=O)Nc1nc2ccc(S(=O)(=O)c3ccc(NC(=O)Nc4cc(C(F)(F)F)ccc4F)cc3)cc2[nH]1`: the inhibition in test [1] is 2.05%; in [2], 0.88%; in test [3], 3.21%; in test [4] it was 1.98%; in [5], 3.91%; in test [6], 2.55%. The inhibition in [7] was 4.65%; in test [8] it was -1.55%; in test [9], 10.5%; in [10], 3.13%; in test [11] it was 8.25%; in test [12] it was 3.7%. Besides, the inhibition in [13] was 7.15%; in test [14] it was 0.87%; in test [15], 14.1%; in test [16] it was 3.49%; in test [17], 10.6%; in test [18] it was -0.09%. Besides, the inhibition in test [19] was 1.67%; in [20], 2.49%.
